Here are results for twelve compounds from PubChem BioAssay (NCATS).

Molecules are shown by their SMILES. Values without a mark were called inactive. Results filed as inconclusive are left out. The source made the active and inactive calls. Calls come from the whole dose curve; as a rule, active = well fitted curve in the direction sought with a large enough effect; inconclusive = small, poorly fitted or top-dose-only effect, or another doubt; inactive = no such curve, though single readings can be large; an effect the other way counts as inactive or inconclusive.

In assay [1] the target is N-terminal Xaa-Pro-Lys N-methyltransferase 1 (Homo sapiens) (UniProt Q9BV86). As to the kind of experiment: qHTS Assay for Inhibitors of N-terminal methyltransferase 1 (NTMT1): LOPAC validation of the NTMT1 SAHH-coupled ThioGlo3 Assay (AID 1347143).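 Note: SAH from peptide methylation measured as thiol fluorescence via SAHH coupling and ThioGlo3; nearly all actives have a fitted effect of over 70% in size.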 Note: potency is the fitted concentration of half-maximal effect. The essentials: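 NTMT1 125nM + cpds (various conc.), 1 min RT; add SAM 100uM/SAHH 10uM/ThioGlo3 15uM (addition mix). SAHH-coupled thiol detection, Ex340/Em450, t0 and 30 min RT; signal normalized to background. LOPAC 1280-cpd pilot.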

Assay [2] concerns the target Furin (Homo sapiens) (UniProt P09958). Kind of assay: Furin counterscreen qHTS for Zika virus inhibitors (AID 1347149). Note: nearly all actives have a fitted effect of over 70% in size. Note: potency is the fitted concentration of half-maximal effect. In short, it runs like this:
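Counterscreen measures cleavage of 2 microM BOC-RVRR-AMC, below its ~15 microM Km, by 5 nM full-length human furin at pH 7.0 after a 15-min compound preincubation. Inhibition derives from the 15-min fluorescence increase at 37C.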
A general note: A counterscreen serves to expose hits that act by an unwanted route or on another target.

Assay [3] concerns Zika virus NS2B-NS3 protease (unlinked). As to the kind of experiment: Optimization of GU AMC qHTS for Zika virus inhibitors: Unlinked NS2B-NS3 protease assay (AID 1347151). Note: nearly all actives have a fitted effect of over 80% in size. Note: potency is the fitted concentration of half-maximal effect. In short, it runs like this:
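Noncovalent complex of NS2B hydrophilic domain and NS3 protease domain, 25 nM final, in 10 mM Tris-HCl pH 8.0, 0.01% Tween 20. AMC fluorescence change over 15 min at room temperature was fitted to a 4-parameter Hill equation.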
(Quantitative high-throughput screening tests each substance at several concentrations.)

Assay [4] concerns Zika virus NS2B-NS3 protease (unlinked complex). As to the kind of experiment: Confirmatory screen GU AMC qHTS for Zika virus inhibitors (AID 1347153). Note: nearly all actives have a fitted effect of over 70% in size. The essentials: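 Compounds were preincubated 15 min at room temperature with 25 nM noncovalent NS2B-NS3 protease at pH 8.0; AMC substrate added at 10 microM and 15-min fluorescence gain (340/450 nm) converted to percent inhibition, fitted 4-parameter.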

The subject of assay [5] is Zika virus NS2B-NS3 protease. Kind of assay: Primary screen GU AMC qHTS for Zika virus inhibitors (AID 1347154). Note: nearly all actives have a fitted effect of over 70% in size. Note: potency is the fitted concentration of half-maximal effect. In short, it runs like this: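 Fluorogenic AMC-substrate cleavage by noncovalent NS2B-NS3 protease complex (25 nM, pH 8.0 Tris buffer with Tween 20) followed for 15 minutes at room temperature (~20% conversion). Percent inhibition from ex340/em450 signal change, fitted by 4-parameter Hill equation.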

Assay [6] is described as follows: Confirmatory screen NINDS Rhodamine qHTS for Zika virus inhibitors (AID 1347161).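 Note: purified Zika NS2B-NS3 protease with linked NS2B cofactor domain and Rhodamine110 peptide substrate; series mostly up to about 110 µM; nearly all actives have a fitted effect of over 60% in size.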 In short, it runs like this: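 Enzyme (25 nM, linked NS2B-NS3) was preincubated 15 min with compound in 10 mM Tris-HCl pH 8.0, 0.01% Tween 20. Rhodamine110 substrate (1.5 microM) was then added and fluorescence read at start and after 15 min.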
Assay [7] has as its target Lysine-specific demethylase 5B (Homo sapiens) (UniProt Q9UGL1). As to the kind of experiment: Optimization screen for KDM5B Histone Demethylases FDH coupled qHTS against the LOPAC library (AID 1347166). The essentials:
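KDM5BDeltaAP (200nM final) in 50mM HEPES pH 7.5, 0.01% Tween-20 was preincubated with compound for 10 min at room temperature. A substrate mix of 12.5uM H3K4Me3, 25uM a-ketoglutarate, ascorbate, Fe2+, NAD+ and formaldehyde dehydrogenase was then added. NADH fluorescence (340/450 nm) was read initially and after 30 min.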

Assay [8] is described as follows: Vero cells viability qHTS for Zika virus inhibitors (AID 1347167). In short, it runs like this: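 Luminescent ATP readout (CellTiter Glo) after 30 min at 37 degrees C gives viability; cells in DMEM + 4% FBS were treated 24 to 48 hours with compound, following overnight attachment.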
The nature of assay [9]: Tertiary RLuc qRT-PCR qHTS assay for Zika virus inhibitors (AID 1347169). Note: top concentration of the series differs between compounds; nearly all actives have a fitted effect of over 55% in size. In short, it runs like this:
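Vero cells (1,000 per well) plated overnight at 37 degrees C, treated with compound in DMSO, then infected with recombinant ZIKV-RLuc (Cambodian) at MOI 1-2 for 48-72 hrs. Live-cell Renilla luciferase substrate added; luminescence read after 1-1.5 hrs.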

Assay [10] is described as follows: qHTS to identify inhibitors of the type 1 interferon - major histocompatibility complex class I in skeletal muscle: primary screen against the NCATS LOPAC collection (AID 1347405).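 Note: lytic HiBiT luminescence reporting HLA-B protein level.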 In short, it runs like this: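 After 24 h at 37 C with compounds (7-point, 1:4.3 dilutions, 46 uM top final) plus 4 ng/ml IFN-beta, luminescence from lytic HiBiT detection was measured. HLA-B*08:01 in C25cl48 myoblasts carried an endogenous C-terminal HiBiT tag; medium lacked dexamethasone.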

The nature of assay [11]: qHTS to identify inhibitors of the type 1 interferon - major histocompatibility complex class I in skeletal muscle: primary screen against the NCATS Pharmaceutical Collection (AID 1347407).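 Note: luminescence of HiBiT knocked into endogenous HLA-B as interferon-induced MHC class I level.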 The essentials:
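Immortalized human myoblasts (C25cl48) with HiBiT knocked into endogenous HLA-B*08:01 were stimulated with 4 ng/ml IFN-beta and treated with compounds (8-point, 1:5, top 46 uM final) for 24 h at 37 C; HiBiT lytic luminescence read.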

Assay [12] in a line: qHTS for inhibitors of adenylyl cyclases using a fission yeast platform: a pilot screen against the NCATS LOPAC library (AID 1347410). The essentials: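 S. pombe CHP2027 (AC9-GNAS-PDE4D2) carrying a PKA-repressed fbp1-GFP reporter was exposed to LOPAC compounds (final up to 57 µM) for 18 h at 30C in the dark, in EMM with histidine, lysine and uracil; GFP gain-of-signal read by laser scanning cytometry.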

Assay [13] can be described thus: qHTS of pediatric cancer cell lines to identify multiple opportunities for drug repurposing: Confirmatory screen for SK-N-SH cells (AID 1347129).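 Note: cells exposed to compound for 48 h before viability read; nearly all actives have a fitted effect of over 60% in size.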 Note: potency is the fitted concentration of half-maximal effect. The essentials:
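Cells (500-1,000/well) rested 5 h, then received compounds for 48 h; metabolically active cells were measured by CellTiter-Glo luminescence. Final concentrations spanned up to 46 µM (MIPE, 11-point) or 0.59 nM-46 µM (NPC, 8-point) in primary screens, 11-point in follow-ups.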

A short description of assay [14]: Confirmatory screen GU Rhodamine qHTS for Zika virus inhibitors qHTS (AID 1347157). In short, it runs like this:
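A qHTS format was used, with compound concentrations ranging up to 114 microM. Each compound was preincubated with 25 nM NS2B-NS3 protease, and the substrate was then added at 1.5 microM. Curves were fitted with a 4-parameter Hill model.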

The subject of assay [15] is Zika virus NS2B-NS3 protease (unlinked complex). Kind of assay: Primary screen GU Rhodamine qHTS for Zika virus inhibitors: Unlinked NS2B-NS3 protease assay (AID 1347159). Note: potency is the fitted concentration of half-maximal effect; nearly all actives have a fitted effect of over 60% in size. The essentials:
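Percent inhibition came from the 15-min rise in Rhodamine110 fluorescence (1.5 microM substrate, ~15% conversion), normalized to no-inhibitor and no-enzyme wells and Hill-fitted. Unlinked protease, 25 nM, pH 8.0 Tris buffer; compounds up to 114 microM, 15-min preincubation.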

In assay [16] the test system is Zika virus NS2B-NS3 protease (linked construct). As to the kind of experiment: Primary screen NINDS Rhodamine qHTS for Zika virus inhibitors (AID 1347160). Note: potency is the fitted concentration of half-maximal effect; nearly all actives have a fitted effect of over 55% in size. In short, it runs like this: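 Rhodamine110-peptide cleavage (1.5 µM substrate) by 25 nM linked NS2B-NS3 enzyme at pH 8.0 (Tris, Tween 20), after 15 min RT preincubation with compounds; 15-min fluorescence change normalized to controls and Hill-fitted.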

Assay [17] concerns Zika virus NS2B-NS3 protease (linked). As to the kind of experiment: 384 well plate NINDS AMC confirmatory qHTS for Zika virus inhibitors (AID 1347163). Note: potency is the fitted concentration of half-maximal effect; nearly all actives have a fitted effect of over 50% in size. In short, it runs like this: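 Fluorescence at 355/460 nm was read after 25 minutes of cleavage of 30 microM Ac-VKTGKR-AMC at room temperature, in the dark. Before substrate addition, compounds (up to 1 mM final) sat ~15 minutes with 5, 30 or 60 nM linked protease. Signals were normalized to no-enzyme and no-inhibitor wells.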

Assay [18] relates to Zika virus NS2B-NS3 protease (linked construct). Kind of assay: 384 well plate NINDS Rhodamine confirmatory qHTS for Zika virus inhibitors (AID 1347164).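 Note: fluorescence from protease cleavage of Ac-LKRR-rhodamine 110 substrate; top concentration of the series differs between compounds; nearly all actives have a fitted effect of over 65% in size.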 The essentials:
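Linked protease at a final 5 nM, 30 nM or 60 nM was preincubated ~15 min with compounds, then given 10 microM Ac-LKRR-Rhodamine 110. Fluorescence (ex 485/em 538 nm) after 25 min in the dark at room temperature.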

Chain of N-terminal Xaa-Pro-Lys N-methyltransferase 1 (Homo sapiens) (Q9BV86 whole entry, looked up): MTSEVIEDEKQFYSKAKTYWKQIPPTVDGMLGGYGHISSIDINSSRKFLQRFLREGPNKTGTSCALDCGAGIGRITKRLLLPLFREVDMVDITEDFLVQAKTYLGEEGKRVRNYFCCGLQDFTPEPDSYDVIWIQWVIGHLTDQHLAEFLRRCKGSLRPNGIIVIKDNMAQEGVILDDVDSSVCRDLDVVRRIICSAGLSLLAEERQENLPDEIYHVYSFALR
Chain of Lysine-specific demethylase 5B (Homo sapiens) (Q9UGL1 whole entry, looked up): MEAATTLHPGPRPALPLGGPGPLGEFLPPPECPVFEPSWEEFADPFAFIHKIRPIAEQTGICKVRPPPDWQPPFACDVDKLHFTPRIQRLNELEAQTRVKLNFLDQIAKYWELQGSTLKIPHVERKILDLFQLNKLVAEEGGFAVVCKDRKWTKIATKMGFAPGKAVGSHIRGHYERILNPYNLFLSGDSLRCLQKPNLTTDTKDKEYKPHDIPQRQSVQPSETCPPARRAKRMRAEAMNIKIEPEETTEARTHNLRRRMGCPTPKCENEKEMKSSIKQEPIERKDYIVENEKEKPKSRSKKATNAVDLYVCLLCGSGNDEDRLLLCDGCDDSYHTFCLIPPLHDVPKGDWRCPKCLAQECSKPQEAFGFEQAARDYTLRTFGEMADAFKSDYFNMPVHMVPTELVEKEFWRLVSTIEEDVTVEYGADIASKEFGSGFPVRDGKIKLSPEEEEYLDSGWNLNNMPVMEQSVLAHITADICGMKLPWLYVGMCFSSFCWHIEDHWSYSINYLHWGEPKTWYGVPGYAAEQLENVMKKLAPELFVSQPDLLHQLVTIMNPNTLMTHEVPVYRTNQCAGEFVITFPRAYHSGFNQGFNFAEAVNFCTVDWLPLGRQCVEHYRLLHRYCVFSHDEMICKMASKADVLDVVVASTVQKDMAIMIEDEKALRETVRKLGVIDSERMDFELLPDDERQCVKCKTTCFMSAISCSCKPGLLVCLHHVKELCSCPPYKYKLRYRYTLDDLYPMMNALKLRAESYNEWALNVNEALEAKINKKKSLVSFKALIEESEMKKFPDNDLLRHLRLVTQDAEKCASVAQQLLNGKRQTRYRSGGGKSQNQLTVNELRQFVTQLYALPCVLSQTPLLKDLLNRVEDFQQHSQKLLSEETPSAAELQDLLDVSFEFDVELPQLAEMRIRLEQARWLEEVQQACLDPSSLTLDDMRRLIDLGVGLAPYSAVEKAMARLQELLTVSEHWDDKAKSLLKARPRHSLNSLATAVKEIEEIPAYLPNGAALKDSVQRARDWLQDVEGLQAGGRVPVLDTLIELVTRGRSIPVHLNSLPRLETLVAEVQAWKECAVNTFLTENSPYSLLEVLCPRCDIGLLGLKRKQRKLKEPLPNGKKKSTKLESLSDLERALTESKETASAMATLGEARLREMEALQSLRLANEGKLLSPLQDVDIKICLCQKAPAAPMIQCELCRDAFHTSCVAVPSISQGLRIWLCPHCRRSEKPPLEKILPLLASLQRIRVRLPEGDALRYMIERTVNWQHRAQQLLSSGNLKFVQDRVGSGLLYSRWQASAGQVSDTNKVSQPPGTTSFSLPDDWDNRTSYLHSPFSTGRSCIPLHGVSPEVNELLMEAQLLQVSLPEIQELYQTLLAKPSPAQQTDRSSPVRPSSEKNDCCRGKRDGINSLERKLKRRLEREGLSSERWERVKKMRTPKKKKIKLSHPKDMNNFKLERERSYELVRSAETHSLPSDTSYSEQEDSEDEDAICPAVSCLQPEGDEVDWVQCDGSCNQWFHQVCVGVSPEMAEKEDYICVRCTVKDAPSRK
Chain of Furin (Homo sapiens) (P09958 whole entry, looked up): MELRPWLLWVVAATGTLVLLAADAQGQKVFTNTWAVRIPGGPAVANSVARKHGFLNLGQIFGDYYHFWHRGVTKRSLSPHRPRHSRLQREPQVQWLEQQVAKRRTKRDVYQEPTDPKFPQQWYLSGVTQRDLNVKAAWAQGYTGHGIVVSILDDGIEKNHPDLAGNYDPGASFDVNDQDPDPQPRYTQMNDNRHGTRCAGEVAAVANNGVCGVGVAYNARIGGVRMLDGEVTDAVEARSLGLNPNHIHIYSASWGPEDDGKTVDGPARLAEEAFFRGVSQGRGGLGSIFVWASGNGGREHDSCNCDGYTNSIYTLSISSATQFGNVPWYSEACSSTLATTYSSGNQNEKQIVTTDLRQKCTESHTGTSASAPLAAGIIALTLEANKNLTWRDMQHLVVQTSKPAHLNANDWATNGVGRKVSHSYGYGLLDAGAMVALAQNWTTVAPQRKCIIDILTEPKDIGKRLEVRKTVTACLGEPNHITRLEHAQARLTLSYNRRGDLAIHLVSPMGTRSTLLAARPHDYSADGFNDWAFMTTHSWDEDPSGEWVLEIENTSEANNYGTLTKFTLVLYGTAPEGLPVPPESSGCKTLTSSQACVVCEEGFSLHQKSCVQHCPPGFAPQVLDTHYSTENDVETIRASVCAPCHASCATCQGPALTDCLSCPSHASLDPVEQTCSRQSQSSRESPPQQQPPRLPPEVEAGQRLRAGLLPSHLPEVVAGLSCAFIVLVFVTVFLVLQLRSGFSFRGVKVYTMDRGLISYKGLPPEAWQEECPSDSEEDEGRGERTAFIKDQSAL

For `Cc1[nH]c(=O)c(C#N)cc1-c1ccc2nccn2c1`, the Potency in assay [1] was 50.1 µM (active); in [3] it was 21.2 µM (active). Moreover, the Potency entry in [2], in assay [4], in assay [5], in [6], in assay [9] and in assay [10] was “inactive” in each case. The compound was called inactive in assay [7], in [8], in assay [11] and in assay [12].

`CCC(C)(C)C(=O)O[C@H]1C[C@@H](C)C=C2C=C[C@H](C)[C@H](CC[C@@H]3C[C@@H](O)CC(=O)O3)[C@H]21`: the Potency in assay [13] was 5.26 µM (active). For the same compound, in assay [5], the Potency entry is “inactive”. For the same compound, in assay [11], the result was inactive.

As to `NS(=O)(=O)c1cc2c(cc1Cl)NC=NS2(=O)=O`, the Potency entry in assay [1], in assay [3], in assay [5] and in [10] was “inactive” in each case. Besides, the call in [7], in [11] and in assay [12] was inactive.

In the case of `Cc1ccccc1C(OCCN(C)C)c1ccccc1` (stereo not given), the Potency entry in assay [1], in assay [3], in assay [5] and in [10] was “inactive” throughout. Moreover, the compound was classed as inactive in [7], in [11] and in [12].

For the compound `CNC[C@H](O)c1cccc(O)c1`, the Potency result in assay [1], in assay [3], in assay [5] and in assay [10] was “inactive” each time. For the same compound, the outcome in [7], in [11] and in assay [12] was inactive.

As for `O=C(Nc1nc2ccccc2n1CCN1CCOCC1)c1cccc([N+](=O)[O-])c1`, the Potency entry in [1], in [3] and in assay [5] was “inactive” throughout. In addition, the call in [7] and in assay [12] was inactive.

Consider `O=c1n(CCCN2CCN(c3cccc(Cl)c3)CC2)nc2ccccn12`, for which the Potency in assay [1] was 79.4 µM (active); in assay [2] it was 24.1 µM (active); in [3], 26.7 µM (active); in [5], 26.7 µM (active). In addition, the Potency result in [6] and in [10] was “inactive” throughout. For the same compound, the compound was classed as inactive in [8], in [11] and in [12].

Turning to `CC(C)(Sc1ccc(CCN(CCCCC2CCCCC2)C(=O)NC2CCCCC2)cc1)C(=O)O`, the Potency result in [1], in assay [2], in assay [18] and in assay [10] was “inactive” in each case. Besides, the Potency was 15 µM (active) in [3]; 1.97 µM (active) in assay [14]; 3.55 µM (active) in assay [15]; 3.98 µM (active) in [16]; 3.16 µM (active) in assay [17]. Also, the compound was called inactive in assay [7], in assay [8] and in assay [12].

For the compound `Cc1c(C)c2c(c(C)c1O)CCC(C)(COc1ccc(CC3SC(=O)NC3=O)cc1)O2` (stereo not given), the Potency result in assay [13] and in assay [5] was “inactive” in each case. The compound was classed as inactive in [11].

For `CC(C)NCC(O)COc1ccc(COCCOC(C)C)cc1` (stereo not given), the Potency entry in [1], in [3], in assay [5] and in assay [10] was “inactive” throughout. The compound was classed as inactive in [7], in [11] and in assay [12].

Turning to `N[C@@H]1CONC1=O`, the Potency entry in assay [1], in assay [3], in assay [5] and in assay [10] was “inactive” in each case. Moreover, the compound was called inactive in [7], in assay [11] and in assay [12].

On to `CCOC(=O)N1CCC(=C2c3ccc(Cl)cc3CCc3cccnc32)CC1`, for which the Potency result in assay [1], in assay [3], in assay [5] and in assay [10] was “inactive” throughout. For the same compound, the result in assay [7] and in assay [12] was inactive.
